Pol eta inh – qHTS for Inhibitors of Polymerase Eta; actives 1.2% (n = 390,000); Potency, µM (doses to about 114 µM), inactives show top-dose activity change, negative = inhibition, hits mostly inhibitors; AID 588591, 2011; recombinant Pol eta, fluorescent DNA replication assay; DNA polymerase eta (Homo sapiens), Q9Y253; also: % is scaled to controls: 0 for no effect and ±100 for the full control effect
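Pol eta at 10 nM preincubated with compounds 15 min at room temperature; reaction started with fluorescent substrate (50 nM final) and read kinetically at 0 and 10 min.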
POLI inh – qHTS for Inhibitors of Polymerase Iota | Pol iota fluorescent replication assay, 10 min | DNA polymerase iota (Homo sapiens), Q9UNA4 | actives 1% (n = 390,000) | Potency, µM (doses to about 115 µM), inactives show at the highest dose activity, negative = inhibition, most hits filed as inhibitors | AID 588590, 2011
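Pol iota at 10 nM preincubated 15 min with compounds at room temperature; reaction started with fluorescent substrate, 50 nM final. Fluorescence read kinetically at 0 and 10 min; buffer-only wells as negative control.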
POLB inh – qHTS Assay for Inhibitors of DNA Polymerase Beta; P06746; Pol beta primer extension/strand displacement, fluorescence kinetic; Potency, µM (titrated, usually from 114 µM), for the others: at the highest dose activity change, negative = inhibition, most hits filed as inhibitors; actives 1.3% (n = 340,000); AID 485314, 2010; also: % is scaled to controls: 0 for no effect and ±100 for the full control effect
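Values derive from four-parameter Hill fits of normalized kinetic data: reads at 0 and 10 min following addition of 50 nM substrate to 10 nM Pol beta preincubated 15 min with compound.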
Pol kappa inh – qHTS for Inhibitors of Polymerase Kappa; DNA polymerase kappa (Homo sapiens), Q9UBT6; purified Pol kappa, fluorescent DNA synthesis assay, 10 min; Potency, µM (titrated, usually from 107 µM), for inactives: top-dose activity, negative = inhibition, actives largely listed as inhibitors; actives 0.53% (n = 400,000); AID 588579, 2011; also: % is scaled to controls: 0 for no effect and ±100 for the full control effect
Target sequence (Q9UBT6 whole entry, looked up): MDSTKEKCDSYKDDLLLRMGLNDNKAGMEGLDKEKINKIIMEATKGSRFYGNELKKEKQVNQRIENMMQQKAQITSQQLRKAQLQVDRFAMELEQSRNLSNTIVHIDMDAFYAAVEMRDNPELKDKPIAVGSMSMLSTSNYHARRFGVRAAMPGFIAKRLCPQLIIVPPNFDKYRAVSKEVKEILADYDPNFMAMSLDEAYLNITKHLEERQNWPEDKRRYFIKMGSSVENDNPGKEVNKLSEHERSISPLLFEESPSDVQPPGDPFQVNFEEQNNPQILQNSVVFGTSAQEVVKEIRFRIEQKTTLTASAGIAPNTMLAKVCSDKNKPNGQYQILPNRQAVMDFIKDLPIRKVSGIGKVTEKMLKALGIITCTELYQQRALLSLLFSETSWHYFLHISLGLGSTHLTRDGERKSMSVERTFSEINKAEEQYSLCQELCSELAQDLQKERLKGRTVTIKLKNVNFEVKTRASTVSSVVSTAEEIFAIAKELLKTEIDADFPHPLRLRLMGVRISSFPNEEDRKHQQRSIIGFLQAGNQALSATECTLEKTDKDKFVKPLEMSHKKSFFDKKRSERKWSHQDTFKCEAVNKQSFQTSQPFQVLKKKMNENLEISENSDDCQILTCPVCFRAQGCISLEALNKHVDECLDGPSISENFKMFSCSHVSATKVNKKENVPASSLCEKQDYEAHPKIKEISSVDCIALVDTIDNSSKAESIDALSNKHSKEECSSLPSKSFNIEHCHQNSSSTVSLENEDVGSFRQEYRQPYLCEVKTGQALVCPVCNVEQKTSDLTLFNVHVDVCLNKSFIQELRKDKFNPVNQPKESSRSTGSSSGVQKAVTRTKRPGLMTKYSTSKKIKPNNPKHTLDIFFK
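Activity was followed as the change in fluorescence between reads at 0 and 10 min after starting the reaction with 50 nM substrate. Beforehand, 10 nM polymerase had been preincubated with compound for 15 min at room temperature.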
L3MBTL1 block – qHTS Assay for the Inhibitors of L3MBTL1; Lethal(3)malignant brain tumor-like protein 1 (Homo sapiens), Q9Y468; AlphaScreen L3MBTL1–H3K9me1 peptide binding; Potency, µM (highest dose often 57.1 µM), for inactives: top-dose activity, negative = inhibition, usual class: inhibitors; actives 0.66% (n = 230,000); also: % is scaled to controls: 0 for no effect and ±100 for the full control effect; nearly all actives have a fitted effect of over 60% in size
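Displacement of a biotinylated histone H3(1-15) peptide monomethylated at Lys9 (75 nM) from L3MBTL1 (50 nM) was measured by AlphaScreen after a 30 min room-temperature compound incubation; cefsulodin titration served as intraplate control.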
* hit, by the source's call; u = inconclusive; x = not tested or not shown; ! = not confirmed by another sample; [ ] = remark or other dose. Compounds with a hit are over-represented: about 2.4% of the library has one in this group of screens. Calls follow the shape of the dose curve; as a rule, active = well fitted curve in the direction sought with a large enough effect; inconclusive = small, poorly fitted or top-dose-only effect, or another doubt; inactive = no such curve, though single readings can be large; an effect the other way counts as inactive or inconclusive. Potency is read from the fitted curve at half-maximal effect.

SMILES	Pol eta inh	POLI inh	POLB inh	Pol kappa inh	L3MBTL1 block
COc1cc(/C=c2\sc3nc(=O)c(-c4ccccc4)nn3c2=O)ccc1OCCC(C)C	-21%	17%	23%	-1%	-4%
CC[C@]12c3[nH]c4cc(-c5ccco5)ccc4c3CCN1C(=O)[C@@H](CC(=O)NCCC1=CCCCC1)C[C@@H]2C(=O)N1CCN(C(=O)c2ccco2)CC1	-10%	7.9µM*	x	28µM*	20µM*
COc1ccc(OC)c(CCNC(=O)c2nc(-c3ccc(Cl)cc3)n3c2CCCCC3)c1	-28%	9%	-26%	-10%	x
N#Cc1c(NC(=S)NC(=O)Cc2cccs2)sc2c1CCCCC2	-6%	-14%	45µM*	u	0%
Cc1ccc(-n2c(Cc3cccn3C)nnc2SCC(=O)Nc2ccc3c(c2)OCO3)cc1	-9%	2%	0%	-3%	-15%
Nc1c(C(=O)NCCc2ccccc2)nnn1CC(=O)Nc1ccc(Cl)cc1	-7%	79µM*	u	-28%	x
O=C(NNS(=O)(=O)c1cccc(Cl)c1)c1cc(-c2ccc(F)cc2)nc2ccccc12	u	u	50µM*	-17%	-5%
CN(C)c1ccc(CNC(=O)CCS(=O)(=O)c2ccc3c(c2)n(C)c(=O)c(=O)n3C)cc1	-16%	5%	25µM*	0%	u
CCN(CC)c1ccc(NC(=O)CCc2c(C)nc3ncnn3c2C)c(C)c1	-15%	-2%	-2%	-13%	x
CCN1C(=O)[C@@H]2[C@@H](c3ccc(-c4ccc(F)cc4)cc3)N3CCCC[C@@]3(C(=O)OC)[C@@H]2C1=O	-16%	-2%	x	-17%	-4%
O=C(Cc1ccc(Cl)cc1)c1ccc(O)cc1	1%	50µM*	2%	-18%	22%
S=c1nc(C2CC2)[nH]c2ccccc12	25µM*	u	u	-32%	-10%
Cc1ccc(-n2cccc2/C=C2\C(=N)N3N=C(C(C)C)SC3=NC2=O)cc1	-12%	12%	28µM*	-11%	-29%
CC/C=C1/N=C2C(=O)N(C)C(=O)N=C2N(C)N1	x	-19%	x	-9%	x
CC(=O)N(c1ccc2oc(=O)sc2c1)S(=O)(=O)c1ccc(C(=O)O)cc1	35µM*	3.5µM*	-16%	u	x
Cc1ccc(NC(=O)C2CCCN(S(=O)(=O)c3ccc(F)cc3)C2)cc1 (configuration not stated)	-15%	1%	33%	-3%	x
CC(C)(C)NC(=O)COC(=O)c1c2c(nc3ccccc13)CCC2	50µM*	u	45µM*	-43%	x
Cc1nc2ccc(S(=O)(=O)N(C)CC(=O)Nc3ccc(C(C)C)cc3)cc2s1	x	27%	0%	-2%	x
CCC1Sc2ccc(S(=O)(=O)CCC(=O)Nc3c(Cl)cc(OC)cc3OC)cc2NC1=O (configuration not stated)	u	-7%	79µM*	-19%	x
CC1=C(C(=O)OCC2CCCCC2)C(c2ccc(Cl)cc2Cl)CC(=O)N1 (configuration not stated)	-6%	33%	16%	-5%	x
Cc1ccc(S(=O)(=O)N2CCCC2)s1	-8%	-9%	18%	2%	x
CCCCCCCCCCCCCC/C(C(=O)O)=C(\C)C(=O)O	x	x	x	10%[60.1 µM]	x
NC1=C(Br)C(=O)c2ncccc2C1=O	18µM*	11µM*	x	-4%	x
COc1ccc(OCC(=O)Nc2cccc(S(=O)(=O)N(C)c3ccccc3)c2)c([N+](=O)[O-])c1	-12%	-3%	x	-15%	4%
COc1ccc(OC)c(CNC(=O)c2cnc(N(C)C)nc2)c1	x	16%	1%	-10%[60.1 µM]	x
SMILES	Pol eta inh	POLI inh	POLB inh	Pol kappa inh	L3MBTL1 block
O=C(O)c1ccc2c(c1)C(=O)/C(=C/c1ccccc1)C2=O	2.8µM*	u	-23%	25µM*	3.2µM*
COc1ccc2c(c1)Cc1sc(NC(=O)c3cccs3)nc1-2	u	33%	2%	-24%	-21%[11.4 µM]
O=C(Oc1cc(=O)oc2ccccc12)c1ccccc1	-22%	-6%	13%	-3%	14%
O=C(O)c1ccc(N2C(=O)CCCC2=O)cc1	-5%	-5%	1%	4%	4%
O=C(O)C1Nc2c(Cl)cc(Cl)cc2C2C=CCC12 (configuration not stated)	2.8µM*	4µM*	u	8.9µM*	3.5µM*
C=CCN(c1ccccc1OC)S(=O)(=O)c1cccc(C(=O)NCc2cccs2)c1	-7%	28%	x	-7%	-1%
COc1cc(N)c(N)cc1OC	x	22µM*	x	-21%	x
COc1ccc(C(=O)Nc2ccc(-c3nnc4n3CCCCC4)cc2)cc1	-5%	-14%	-19%	-18%	x
Cc1nn2c(=O)cc(COC(=O)c3ccccc3NC(=O)C(C)C)nc2s1	79µM*	13%	0%	-3%[60.1 µM]	x
O=C(O)CN1C(=O)S/C(=C\c2ccc3c(c2)OCO3)C1=O	-22%	43%	x	4%	x
O=C(/C=C/c1cccs1)Nc1scc(-c2ccccc2)c1C(=O)O	79µM*	2.5µM*	u	-19%	x
COc1cc(/C=C2/C(=N)N3C(=NC2=O)SN=C3S(C)(=O)=O)ccc1OC(=O)c1ccco1	50µM*	u	-8%	-19%	x
CCc1ccc(NC(=O)c2cc(CN3CCOCC3)on2)cc1	-19%	10%	-23%	-24%	x
Oc1ccc(COC2CCCC2)c2cccnc12	x	x	x	x	20µM*
O=C(CC1N=C2c3ccccc3N=C(SCC(=O)Nc3ccccc3F)N2C1=O)NCc1ccc2c(c1)OCO2 (configuration not stated)	2%	-6%	13%	-2%	x
Cc1ccc2nc3c(c(C(=O)O)c2c1)CCC3	32µM*	u	45µM*	-43%	u
Cc1ccc(/C=C2\SC(=S)N(NS(=O)(=O)c3ccc(C)cc3)C2=O)cc1	u	7%	79µM*	-7%	-7%
CC(C)(C)OC(=O)CN1C(=O)NC(Cc2c[nH]c3ccccc23)C1=O (configuration not stated)	-5%	3%	u	6%	x
O=C1CCCC2=C1C1O[C@](c3ccsc3)(Cc3c1ccc1ccccc31)O2	x	x	4µM*	x	x
COc1cc(OC)c(/C=C/c2ccc3ccccc3[n+]2[O-])c(OC)c1	x	17%	x	-17%	x
CC(=O)NC(=S)Nc1sc2c(c1C#N)CCCCC2	-12%	111%	29%[57.1 µM]	0%	-2%
